Results: paper PMC4552634, “A New Set of Chemical Starting Points with Plasmodium falciparum Transmission-Blocking Potential for Antimalarial Drug Discovery” (PLoS ONE, 2015)
Among all 13,000 compounds or so, about 3,200 (25%) showed an effect of 50% or more. Some of the results follow.

test system: P. falciparum stage V gametocytes; design: BacTiter-Glo ATP luminescence viability of purified stage V gametocytes in 384-well plates, per cent inhibition versus DMSO; conditions: 48 h, 5 µM; inhibitor

SMILES | % Inhibition [%]
O=C(/C=C/c1ccc(Cl)c(Cl)c1)NCCCCCN1CCCC(CNS(=O)(=O)c2cccc(C(F)(F)F)c2)C1 (centres unmarked) [TCMDC-139597] | 100.9
O=c1cc(NCCCNC2CCOc3c(Cl)cccc32)[nH]c2ccccc12 (centres unmarked) [TCMDC-139551] | -16.88
CC(C)(C)c1ccc(S(=O)(=O)Nc2ccccc2Cn2nc(N3CCNCC3)ccc2=O)cc1 [TCMDC-132579] | 45.07
NC1CCN(Cc2cccc(-c3ccc(-c4nc5ccc(C(F)(F)F)cc5[nH]4)cc3)c2)C1 (centres unmarked) [TCMDC-133837] | 42.56
CN1CCC(C(=O)Nc2ccc(-c3ccc(-c4nc5cc(C(F)(F)F)ccc5[nH]4)s3)cc2)CC1 [TCMDC-132183] | -1.127
CCCC(CCC)n1ccc2c3c(N)nc(N)nc3ccc21 [TCMDC-137949] | 60.59
Cc1c(C(=O)C2CC2CN2CCC(N3CCCC3)CC2)sc2ccccc12 (stereo not drawn) [TCMDC-132577] | 31.52
CCn1nc(C(=O)NC2CCOc3ccccc32)c2ccccc2c1=O (centres unmarked) [TCMDC-124816] | 60.74
CCCc1ccc(C2CCN(CCCCNC(=O)c3ccc(NC(=O)c4ccc(Cl)cc4)cc3)CC2)cc1 [TCMDC-138358] | 87.46
OC(CNCc1ccco1)Cn1c2ccc(Br)cc2c2cc(Br)ccc21 (centres unmarked) [TCMDC-124071] | 6.388
CCOC(=O)c1ccc(OCCCCCCOc2ccc(Br)cc2)cc1 [TCMDC-131409] | 4.056
CCCC(CNCc1cccc(OC(F)(F)F)c1)CNc1cc(=O)c2ccccc2[nH]1 (stereo not drawn) [TCMDC-139429] | 83.68
NC1=NC(c2ccccc2)(c2ccccc2)C(=O)N1CC1CCC1 [TCMDC-136775] | 2.608
CC[C@H]1CN2CC[C@H]1C[C@H]2[C@H](O)c1cc(N2CCC3CCCCC3C2)nc2ccc(OC)cc12 (stereo partly drawn) [TCMDC-141440] | 90.7
COc1ccc(-c2ccc(NC(=O)c3cccc(Cl)c3)cc2)cc1CN(C)CCO [TCMDC-132527] | 86.37
COc1ccc(-c2cnc3ccc(NCc4ccc(S(N)(=O)=O)cc4)nn23)cc1 [TCMDC-136687] | 45.37
COc1ccc(N2CCN(c3nc(Nc4ccc(NC(C)=O)cc4)nc(N4CCCC4)n3)CC2)cc1 [TCMDC-123875] | -17.97
N#Cc1ccc(CN2CCC(Oc3ccc(NC(=O)c4ccccc4)cc3Cl)CC2)cc1 [TCMDC-133958] | 11.07
COc1cc(CCCOc2c(N)nc(N)nc2N)cc(OC)c1OC [TCMDC-131361] | 8.778
O=C(Nc1cccc(-c2cccc(-c3nc4ccccc4[nH]3)c2)c1)Nc1ccc(Cl)c(Cl)c1 [TCMDC-133276] | -27.25
COc1cccc(Nc2nc(N)c3ccccc3n2)c1.Cl [TCMDC-123746] | 24.77
COc1cc2nc(NCCc3cccc(Cl)c3)nc(NCc3ccccc3)c2cc1OC [TCMDC-135266] | 90.56
O=C(NCc1ccc2c(c1)OCO2)c1nn(CCN2CCC(N3CCCC3)CC2)cc1-c1ccc(Cl)c(Cl)c1 [TCMDC-141908] | -16.74
N=c1n(Cc2ccc(Cl)cc2)c2ccccc2n1CC(O)c1ccc(Cl)c(Cl)c1 (stereo not drawn) [TCMDC-123813] | 91.34

SMILES | % Inhibition [%]
O=C(Nc1cccc(-c2ccc(-c3nc4ccccc4[nH]3)cc2)c1)c1ccncc1 [TCMDC-136962] | -14.71
CN(C)CCCOc1ccc(-c2nc(-c3ccc4c(c3)CCC4=NO)c(-c3ccncc3)[nH]2)cc1 [TCMDC-140742] | 7.087
O=C(NC1CCC(CCN2Cc3cccc(C(F)(F)F)c3C2)CC1)c1cccc(-c2cccnc2)c1 (centres unmarked) [TCMDC-139602] | -51.73
COc1cccc(C(=O)OC2=C3CCC(=O)C3(C)CCC2=O)c1 (stereo not drawn) [TCMDC-131633] | 39.81
CCNc1cc(C(=O)N[C@@H](Cc2cccc(F)c2)[C@H](O)CNC(C)CCCC(C)C)cc(N2CCCCS2(=O)=O)c1 (stereo partly drawn) [TCMDC-135307] | 42.64
COc1ccc(OC)c(C(O)CNC(C)C)c1 (stereo not drawn) [TCMDC-124281] | 22.77
Cn1cnnc1Sc1ccc(CN2CCOc3ccc(C4=CCCCC4)cc3C2)o1 [TCMDC-124661] | -23.49
Cc1ccc(Oc2ccc(NC(=O)CNc3ccccc3N3CCCC3=O)cc2)cc1 [TCMDC-125245] | -23.96
Cc1c(CNCCCNc2cc(=O)c3ccccc3[nH]2)sc(C(F)F)c1Br [TCMDC-141322] | -67.17
COc1ccc(-c2nc3cccnc3n2CC(=O)Nc2cc(Cl)c(Cl)cc2Cl)c(OC)c1 [TCMDC-135101] | 5.638
CCc1ccc(C2CCN(CCCCNC(=O)c3ccc(-c4ccc(C#N)cc4)cc3)CC2)c(OCCO)c1 [TCMDC-138765] | -6.555
O=C(c1ccccc1[N+](=O)[O-])N(Cc1ccccc1)c1ccccn1 [TCMDC-125748] | 16.59
COc1ccc(-c2cc(C(=O)N[C@@H](CC3CCCCC3)C(=O)NC3CCCc4ccccc43)ccc2O)cc1 (some centres unmarked) [TCMDC-140806] | 24.41
CCNc1cc(C(=O)N[C@@H](Cc2ccccc2)[C@H](O)CNC2(CC)CC2)cc(N2CCCCS2(=O)=O)c1 [TCMDC-135176] | 3.927
CC(=O)Nc1cc(C(=O)Nc2cccc(-c3csc(-c4nc5ccccc5[nH]4)c3)c2)ccc1C [TCMDC-132397] | -24.51
CC(=O)N(Cc1nc(-c2cc(Cl)c(Cl)s2)cs1)c1c(C)cccc1C [TCMDC-135640] | -42.77
O=C(NCC1CCN(CCN2CCc3ccc4c(c3C2)OCO4)CC1)c1ccc(-c2ccc(C(F)(F)F)cc2)cc1 [TCMDC-138834] | -19.42
O=C(/C=C/c1cccs1)NCC(NCCCNc1cc(=O)c2ccccc2[nH]1)c1cc(Br)cc(Br)c1 (centres unmarked) [TCMDC-140318] | -18.64
Cc1cccc2[nH]c(-c3cccc(-c4ccc(NC(=O)Nc5ccc6c(c5)OCO6)cc4)c3)nc12 [TCMDC-133163] | -27.37
COc1ccc(N2CCN(CCCCNC(=O)c3ccc(NC(=O)c4cccc(Cl)c4)cc3)CC2)c(OC)c1 [TCMDC-138183] | 74.19
CCCOc1cc(OCCC)cc(-c2ccc(C(=O)Nc3ccc4ccc(C)nc4c3)c(=O)[nH]2)c1 [TCMDC-141499] | 82.34
C=CCNS(=O)(=O)c1ccc(NC(=O)C(C)Oc2ccc([N+](=O)[O-])cc2)cc1 (centres unmarked) [TCMDC-125123] | 69.95
COc1ccc(Nc2nccc(N3CCC(NS(=O)(=O)c4ccc(NC(C)=O)cc4)C3)n2)cc1 (centres unmarked) [TCMDC-133608] | -25.9
